Source: PubChem BioAssay (Johns Hopkins Ion Channel Center)
KCNQ2 pot: potentiators of rat KCNQ2 potassium channel. Potassium voltage-gated channel subfamily KQT member 2 (Rattus norvegicus), O88943. CHO-K1 KCNQ2, FluxOR thallium flux fluorescence; stronger effect = higher value. B-score at 10 µM. actives 0.54% (n = 310,000);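 active means fluorescence ratio B-score at least 3 SD of library B-scores, with initial fluorescence B-score within 3 of them, cut at about 5.3 in these data; same plate scores as AID 2156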;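 further: B-score of peak minus minimum over baseline fluorescence ratio after K+ and Tl+ stimulus; positive B-score means potentiation of KCNQ2 with more thallium influx and brighter signal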
KCNQ2 inh: rat KCNQ2 potassium channel inhibitors, primary screen, cell-based, CHO-K1, FluxOR thallium flux, B-score; Potassium voltage-gated channel subfamily KQT member 2 (Rattus norvegicus), O88943; 20 min; stronger effect = lower value; B-score at 10 µM; actives 1.1% (n = 310,000); AID 2156, 2009;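 active means fluorescence ratio B-score at most minus 3 library SDs, with starting brightness B-score within 2 library SDs, cut at about -5.5 in these data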
Kir21 confirm: mouse Kir2.1 channel blockers, retest, confirmation, cell-based, FluxOR thallium flux, duplicate; shares compounds with KCNQ2 pot; AID 2032, 2009; Tl flux remaining, % of negative control (stronger effect = lower value), % at 10 µM; Kir2.1-expressing cells, FluxOR thallium flux fluorescence; stronger effect = lower value; actives 41% (n = 2,300);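 active means Primary-screen hit whose thallium flux fell at least 3 control SD below untreated wells in both duplicates, with normal baseline fluorescence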;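 further: 0% = blank wells without stimulus and 100% = stimulated no-compound controls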
Target sequence (P35561 whole entry, looked up): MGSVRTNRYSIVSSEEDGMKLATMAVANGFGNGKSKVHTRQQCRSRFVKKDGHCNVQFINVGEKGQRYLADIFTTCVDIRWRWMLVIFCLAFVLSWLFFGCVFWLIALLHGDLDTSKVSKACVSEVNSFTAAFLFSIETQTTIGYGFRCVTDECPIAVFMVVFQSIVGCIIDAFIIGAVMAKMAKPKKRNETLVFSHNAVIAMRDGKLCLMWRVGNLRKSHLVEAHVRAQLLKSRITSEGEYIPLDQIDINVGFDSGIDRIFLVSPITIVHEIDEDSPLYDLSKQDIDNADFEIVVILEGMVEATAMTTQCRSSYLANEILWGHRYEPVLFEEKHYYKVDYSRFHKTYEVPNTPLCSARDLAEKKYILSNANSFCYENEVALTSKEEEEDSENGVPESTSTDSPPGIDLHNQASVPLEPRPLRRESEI
HEK293 ctr: parental HEK293 activity in Kir2.1 inhibitor counter-screen; actives 19% (n = 2,300); FluxOR signal as % of negative control (100 = no effect), % at 10 µM; shares compounds with KCNQ2 pot; AID 2105; parental HEK293 cells, FluxOR thallium flux fluorescence; 0% = unstimulated blank wells;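 active means dye signal at least 3 control SD above or below untreated wells in both duplicates, raw fluorescence within 3, either direction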;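 further: percent is based on the flux ratio of peak minus minimum fluorescence over baseline F0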
CHO-K1 ctr: nonspecific thallium flux increase in parental CHO-K1, confirmation, counter-screen for KCNQ2 potentiator project, cell-based, FluxOR thallium flux, duplicate | shares compounds with KCNQ2 pot | parental CHO-K1 cells, FluxOR thallium flux fluorescence; zero = vehicle mean+3SD, 100% = vehicle-minus-blank window | activity increase over 3SD of controls, % at 10 µM | actives 43% (n = 1,200) | AID 2282, 2010;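 active means signal rise of at least 3 SD above the untreated control mean, in both duplicate wells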;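 further: counter screen of KCNQ2 potentiator hits so any rise reflects channel-independent effects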
KCNQ1 pot spec: human KCNQ1 channel potentiation off-target, confirmation, selectivity assay for KCNQ2 potentiator project, cell-based, CHO, FluxOR thallium flux | shares compounds with KCNQ2 pot | activation over 3SD threshold, % at 10 µM | CHO KCNQ1 stable, FluxOR thallium flux fluorescence; beyond 3SD, as % of vehicle-control signal | actives 28% (n = 1,200);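 active means fluorescence ratio rise of at least 3 SD of vehicle wells above their mean, in both replicate wells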;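 further: 0% = vehicle mean plus 3 SD and 100% = vehicle minus unstimulated blank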
KCNQ2 pot confirm: rat KCNQ2 channel potentiators, confirmation, cell-based, CHO, FluxOR thallium flux, duplicate; shares compounds with KCNQ2 pot; CHO-KCNQ2 cells, FluxOR thallium flux fluorescence; potentiation, less the hit threshold, % at 10 µM; actives 68% (n = 1,200);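 active means fluorescence ratio rising 3 SD or more over the vehicle control mean in both replicates, plus primary screen hit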;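 further: peak minus minimum thallium fluorescence divided by baseline after K/Tl stimulus; 0% = vehicle mean plus 3 SD and 100% = vehicle minus unstimulated blank difference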
Kir2-1 sel: mouse Kir2.1 channel activation off-target, confirmation, selectivity assay for KCNQ2 potentiator project, cell-based, HEK293, FluxOR thallium flux; AID 2345, 2010; activity over 3SD threshold, % at 10 µM; actives 2% (n = 1,200); HEK293 Kir2.1, FluxOR thallium flux fluorescence; shares compounds with KCNQ2 pot;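 active means fluorescence ratio rise of at least 3 SD above the vehicle-control mean, seen in both replicates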;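 further: 0% = vehicle mean plus 3 SD and 100% = vehicle minus no-stimulus blank window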
KCNQ2 W236L pot: potentiators of retigabine-insensitive KCNQ2 W236L, mechanism study for KCNQ2 potentiator project, cell-based, rat KCNQ2 W236L, CHO, automated patch clamp | AID 2558, 2010 | shares compounds with KCNQ2 pot | actives 10% (n = 940) | current increase over 3SD of negative controls (%), stronger effect = higher value, % at 25 µM | automated patch clamp current;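 active means current increase at least 3 SD of the untreated controls above them in both duplicate recordings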
Starred values were filed as active, the others as inactive; i = inactive; nt = not tested or not shown. An excerpt weighted towards active compounds, which were near 1.6% of everything screened.

SMILES	KCNQ2 pot	KCNQ2 inh	Kir21 confirm	HEK293 ctr	others
CCCCS(=O)CC(COC)OC(=O)c1ccccc1 (stereo not given)	0.03	i	nt	nt
O=C(Cn1ncc2c3ccccc3n(Cc3ccccc3)c2c1=O)N1CCN(c2ccccn2)CC1	7.52*	i	i	i	CHO-K1 ctr=-12.9;KCNQ1 pot spec=42.3*;KCNQ2 pot confirm=19.9*;Kir2-1 sel=-34.9;KCNQ2 W236L pot=i
O=C(N/N=C/c1cccs1)c1[nH]ncc1Br	11.1*	i	i	i	CHO-K1 ctr=115.3*;KCNQ1 pot spec=-14.4;KCNQ2 pot confirm=43.2*;Kir2-1 sel=-32.6;KCNQ2 W236L pot=i
O=C(O)COc1ccccc1/C=N/NC(=O)c1cccc(S(=O)(=O)N2CCOCC2)c1	nt	i	nt	nt
O=C(COC(=O)C1CCCCC1)Nc1cc([N+](=O)[O-])ccc1F	nt	i	nt	nt
CC(C)(C)C(=O)n1nc(-c2ccccc2)oc1=O	nt	i	nt	nt
CC(=O)Nc1ccc(S(=O)(=O)N/N=C/c2ccc(C)s2)cc1	0.14	i	nt	nt
C=CCn1c(SCC(=O)N2CCOCC2)nc2sc3c(c2c1=O)CCCC3	2.48	i	nt	nt
CCOCCCNC(=O)Cn1cnc2c(cnn2-c2ccc(C)c(C)c2)c1=O	0.22	i	nt	nt
O=C(CBr)Nc1c2c(nn1-c1ccccc1)CSC2	1.05	i	nt	nt
Cc1ccc(-c2ccc(C(=O)NCc3ccccc3)o2)c2ccccc12	nt	i	nt	nt
CC(=O)Nc1ccc(NC(=O)CC23CC4CC(CC(C4)C2)C3)cc1	2.21	i	nt	nt
CCc1ccc(OCC(=O)NCc2ccco2)c(Br)c1	7.85*	i	i	i	CHO-K1 ctr=-24.6;KCNQ1 pot spec=-13.6;KCNQ2 pot confirm=22.1*;Kir2-1 sel=-20.8;KCNQ2 W236L pot=i
Cc1ccc(C)c(CSCc2nc3ccccc3[nH]2)c1	nt	i	74.0%*	i
O=[N+]([O-])c1ccc(NCc2ccc(Cl)cc2)nc1	0.01	i	nt	nt
CC1CCCN(C(=O)c2nn(C)c3c2CSc2ccccc2-3)C1 (stereo not given)	nt	i	nt	nt
O=C(COC(=O)C12CC3CC(CC(O)(C3)C1)C2)NCCc1ccc(Cl)cc1	nt	i	nt	nt
O=C(Nc1ccc(Nc2ccccc2)cc1)C(Cl)(Cl)Cl	0.08	i	nt	nt
CCc1nc(CN2CCN(c3cc(C(F)(F)F)ccn3)CC2)c(C)[nH]1	nt	i	nt	nt
CN1CCN(c2ccc(Nc3ccnc4cc(Cl)ccc34)cc2)CC1	nt	i	58.5%*	i
C=CCc1ccc(OCCCNCc2ccccc2)c(OC)c1	3.34	i	41.5%*	i
COc1ccc(C(C)=O)cc1COC(=O)CSCC(=O)Nc1ccc(C)cc1	nt	i	nt	nt
CCc1nc(OCC(=O)c2ccccc2)c(C#N)c2c1COC(C)(C)C2	9.58*	i	i	i	CHO-K1 ctr=57.0*;KCNQ1 pot spec=-5.9;KCNQ2 pot confirm=20.5*;Kir2-1 sel=-47.5;KCNQ2 W236L pot=i
O=C(Nc1nc2c(Br)cccc2s1)C1CC1	2.01	i	nt	nt
